Reference: PubChem BioAssay (NCI)
The panel holds about 79,000 compounds, 15% with a hit somewhere; the sample as a whole holds those more often. Unmarked numbers belong to inactive results. Activity calls are given as the source filed them. No stated cut-off is given here; in the data, active means growth inhibition above about 70%; inactive means the rest.

Legend:
[1] = NCI Yeast Anticancer Drug Screen. Data for the rad50 strain (AID 155);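 further: 0% = growth of vehicle-only cultures of the same strain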; settings: S. cerevisiae rad50 strain growth inhibition, active compounds read high
Summary of the method: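 Vehicle-treated cultures provide the reference for the growth inhibition reported for compound-exposed, repair-deficient yeast.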

[2] = NCI Yeast Anticancer Drug Screen. Data for the mec2-1 strain (AID 157); settings: S. cerevisiae mec2-1 strain, active compounds read high
Summary of the method: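 Growth inhibition is read against vehicle-treated controls after compound exposure of the mec2-1 yeast strain, which is defective in DNA damage repair or cell cycle control.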

[3] = NCI Yeast Anticancer Drug Screen. Data for the sgs1 mgt1 strain (AID 161);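 further: 0% = growth of cultures given vehicle only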; settings: S. cerevisiae sgs1 mgt1 strain, active compounds read high
Summary of the method: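 Compounds are added to genetically altered yeast, and growth is compared with cultures given vehicle alone to give percent inhibition.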

[4] = NCI Yeast Anticancer Drug Screen. Data for the cln2 rad14 strain (AID 165);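 further: 0% = growth equal to vehicle treated cultures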; settings: S. cerevisiae cln2 rad14 strain, active compounds read high
Summary of the method: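 Growth inhibition, relative to vehicle-treated controls, is the read-out. The test organism is a yeast strain with defined genetic alterations, cln2 rad14.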

[5] = NCI Yeast Anticancer Drug Screen. Data for the bub3 strain (AID 167); settings: S. cerevisiae bub3 mutant strain, active compounds read high
Summary of the method: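 Mutant yeast screening strain plus compound; vehicle-treated cultures serve as the 0% inhibition reference.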

[6] = NCI Yeast Anticancer Drug Screen. Data for the mlh1 rad18 strain (AID 175); settings: S. cerevisiae mlh1 rad18 strain growth inhibition, active compounds read high
Summary of the method: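 Cells of a genetically altered yeast strain, deficient in DNA damage repair, were treated with compound. Their growth was then compared with that of vehicle-treated cultures to give inhibition.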

[7] = at 5.0 µM (retest, dose inferred, filed as 0.5)
[8] = at 50.0 µM (retest, dose inferred, filed as 5.0)

SMILES	growth inhibition [1, 7]	growth inhibition [1, 8]	growth inhibition ([1]; at 50.0 µM)	growth inhibition [2, 7]	growth inhibition [2, 8]	growth inhibition ([2]; at 50.0 µM)	growth inhibition [3, 7]	growth inhibition [3, 8]	growth inhibition ([3]; at 50.0 µM)	growth inhibition [4, 7]	growth inhibition [4, 8]	growth inhibition ([4]; at 50.0 µM)	growth inhibition [5, 7]	growth inhibition [5, 8]	growth inhibition ([5]; at 50.0 µM)	growth inhibition [6, 7]	growth inhibition [6, 8]	growth inhibition ([6]; at 50.0 µM)
CC(=O)c1c2c(cc3c1CC1(Cc4cc5c(cc4C1)C(=O)CCC5)C3)CCCC2 (centres undefined)	34%	32%	-15.8%	23%	25%	-16%	22%	27%	8.95%	22%	30%	8.4%	32%	33%	6.25%	28%	29%	13.8%
CCSC(=O)/C=C1\CN(C(=O)OC(C)(C)C)C1C(=O)OC(C)(C)C (centres undefined)	-23%	-7%	30.1%	-40%	-9%	26.9%	-44%	-2%	56%	-35%	14%	72.9% (active)	-57%	10%	58.5%	-15%	12%	70% (active)
CC(CCCOC(c1ccccc1)(c1ccccc1)c1ccccc1)OC(=O)Nc1ccccc1 (centres undefined)	85% (active)	85% (active)	83.9% (active)	81% (active)	81% (active)	85.8% (active)	63%	63%	84% (active)	92% (active)	92% (active)	83% (active)	69%	69%	79.7% (active)	93% (active)	93% (active)	81.5% (active)
Cc1cc(Br)c(NC(=O)CBr)cc1C	-1%	95% (active)	42.3%	-3%	97% (active)	73.3% (active)	-1%	97% (active)	72% (active)	-2%	94% (active)	46.9%	-1%	96% (active)	40.5%	-2%	96% (active)	81.5% (active)
Clc1nssc1=Nc1nonc1-c1ccccc1	59%	99% (active)	88.7% (active)	64%	100% (active)	91.2% (active)	86% (active)	100% (active)	79.9% (active)	68%	96% (active)	48.6%	97% (active)	99% (active)	79.7% (active)	49%	98% (active)	92.2% (active)
O=C(O)c1nc2cc(C(F)(F)F)ccc2nc1Nc1ccc(F)cc1	32%	64%	64%	23%	66%	68.2%	23%	60%	74.7% (active)	20%	57%	79.7% (active)	31%	60%	74.7% (active)	30%	75% (active)	42.9%
CC(C)C1=CC2=CC(=O)C3C(C)(C)CCCC3(C)C2=C(O)C1=O (centres undefined)	90% (active)	88% (active)	87.8% (active)	99% (active)	94% (active)	89.8% (active)	98% (active)	94% (active)	90% (active)	24%	86% (active)	85.5% (active)	49%	93% (active)	87.4% (active)	96% (active)	90% (active)	87.5% (active)
Cc1cc(Br)c2ccccc2c1N	1%	69%	88.3% (active)	2%	39%	54.2%	0%	74% (active)	94.2% (active)	-1%	42%	84.8% (active)	1%	22%	75% (active)	-3%	44%	90.2% (active)
COc1ccccc1C1C(Cl)C(=O)N1n1cnc2ccccc2c1=O (centres undefined)	-12%	-12%	83.9% (active)	-29%	7%	49.4%	-11%	2%	84.5% (active)	15%	16%	62.3%	9%	55%	83.2% (active)	-5%	-3%	76.8% (active)
COc1ccc(C(C)=O)c(OC(=O)c2ccccc2)c1OC(=O)c1ccccc1	-22%	9%	5.05%	-1%	7%	10.2%	-21%	-10%	-12.1%	2%	11%	-3%	-10%	-1%	1.15%	-1%	4%	-0.9%
Cc1ccc(Cl)cc1NN	-1%	95% (active)	96.5% (active)	5%	97% (active)	99.2% (active)	2%	89% (active)	48.6%	-1%	94% (active)	97.6% (active)	-2%	97% (active)	96.9% (active)	5%	96% (active)	47.6%
N#CC1=C(C#N)Sc2nc3cc(Cl)ccc3nc2S1	17%	99% (active)	68.7%	24%	99% (active)	91.1% (active)	30%	98% (active)	77.9% (active)	25%	99% (active)	20.6%	19%	98% (active)	41.9%	29%	99% (active)	94.8% (active)
CCCCCCCCCCCCNC(=O)c1ccc[n+](Cc2ccc(Cl)c(Cl)c2)c1	99% (active)	98% (active)	99% (active)	100% (active)	99% (active)	99% (active)	99% (active)	98% (active)	98.8% (active)	99% (active)	99% (active)	98.2% (active)	98% (active)	98% (active)	97.8% (active)	99% (active)	99% (active)	98.7% (active)
CCCCCCC[CH2][Sn]([CH2]CCCCCCC)([O]c1cccc2cccnc12)[O]c1cccc2cccnc12	21%	21%	89.7% (active)	18%	18%	87.7% (active)	14%	14%	89.7% (active)	9%	9%	85.4% (active)	4%	4%	90.1% (active)	10%	10%	86.3% (active)
Clc1ccc(CN2CCN(Cc3ccc(Cl)cc3)C2c2ccc(Cl)cc2)cc1	17%	66%	21.9%	4%	58%	34.5%	40%	92% (active)	53.5%	26%	55%	69.4%	33%	83% (active)	28.1%	28%	77% (active)	27.2%
CCOC(=O)OCCSCCOC(=O)OCC	-14%	19%	-4.35%	-12%	36%	17.6%	-5%	8%	14.2%	15%	-6%	13.8%	-9%	18%	19%	0%	47%	-9.65%
Cc1cc(Cl)ccc1NC(=O)CC1SC(=NC(=O)c2ccccc2Cl)NC1=O (centres undefined)	98% (active)	99% (active)	91% (active)	99% (active)	100% (active)	94.2% (active)	96% (active)	99% (active)	90.7% (active)	48%	99% (active)	92.4% (active)	98% (active)	99% (active)	91.5% (active)	98% (active)	99% (active)	92.2% (active)
CCCCCCCCNS(=O)(=O)c1ccc(N)cc1	4%	9%	80.8% (active)	0%	2%	25.2%	7%	2%	70.5% (active)	2%	0%	16.8%	1%	0%	61.2%	6%	2%	79.2% (active)
